Among the test systems are SR leukemia; RPMI-8226 leukemia; OVCAR-8 ovarian; OVCAR-5 ovarian; OVCAR-4 ovarian; SK-OV-3 ovarian; IGROV1 ovarian; OVCAR-3 ovarian; HS 578T breast; NCI/ADR-RES ovarian.
Holding throughout (assay): NCI-60 one-dose screen, 48 h (100 = growth as untreated, 0 = no growth, -100 = all killed)
What all share (conditions): 10 µM unless noted

About 83,000 compounds went through this panel and 20% of them were active in at least one assay; those are over-represented in the sample as a whole.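 The endpoint reported here, percent growth, reads 100 for growth as untreated, 0 for no net growth and -100 for all cells dead.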 Unmarked numbers belong to inactive results. Calls of active or inactive are those of the source. How the source made its calls: active means growth percent below 10; inactive means the rest.

Consider `C/C(=N\Nc1ccc([N+](=O)[O-])cc1[N+](=O)[O-])c1ccc(Br)cc1`, for which the growth with SR leukemia is 84.4%; in the experiment with RPMI-8226 leukemia, 93.1%; with OVCAR-8 ovarian, 96.8%; with OVCAR-5 ovarian, 123%; in the experiment on OVCAR-4 ovarian it was 105%; with SK-OV-3 ovarian, 108%. The growth with IGROV1 ovarian is 110%; in the experiment on OVCAR-3 ovarian it was 99.7%; in the experiment on HS 578T breast it was 104%; in the experiment on NCI/ADR-RES ovarian, 106%.
Regarding `O=C(Nc1cccc(Cl)c1)c1ccc(Cl)cc1Cl`, the growth in the experiment with SR leukemia is 81.4%; in the experiment with RPMI-8226 leukemia, 84.5%; in the experiment on OVCAR-8 ovarian, 97.4%; in the experiment on OVCAR-5 ovarian it was 95.8%; in the experiment on OVCAR-4 ovarian it was 107%; in the experiment on SK-OV-3 ovarian, 95%. Also, the growth in the experiment with IGROV1 ovarian is 107%; with OVCAR-3 ovarian it was 98%; with HS 578T breast, 92.7%; with NCI/ADR-RES ovarian, 103%.
`Clc1cccc(Cl)c1CSc1nc2ccccc2n2cccc12`: the growth was 71.9% with SR leukemia; 96.1% in the experiment with RPMI-8226 leukemia; 104% with OVCAR-8 ovarian; 106% with OVCAR-5 ovarian; 70.4% in the experiment on OVCAR-4 ovarian; 88.6% with SK-OV-3 ovarian. The growth was 76.4% in the experiment on IGROV1 ovarian, 92.5% in the experiment on OVCAR-3 ovarian, 113% in the experiment on HS 578T breast and 101% with NCI/ADR-RES ovarian.
Regarding `c1ccc2c(NCCCN3CCN(CCCNc4c5ccccc5nc5ccccc45)CC3)c3ccccc3nc2c1`, the growth with SR leukemia is -3.4% [100 µM] (active); in the experiment with RPMI-8226 leukemia, -9.92% [100 µM] (active); in the experiment with OVCAR-8 ovarian, -37.8% [100 µM] (active); with OVCAR-5 ovarian it was -31.3% [100 µM] (active); with OVCAR-4 ovarian, -48.8% [100 µM] (active); with SK-OV-3 ovarian, -28.4% [100 µM] (active). In addition, the growth in the experiment with IGROV1 ovarian is -31.6% [100 µM] (active); in the experiment on OVCAR-3 ovarian it was -34.4% [100 µM] (active); in the experiment with HS 578T breast, -19.1% [100 µM] (active); in the experiment with NCI/ADR-RES ovarian, 35.7% [100 µM].
Regarding `CC(=O)OC(C)c1cccc(C#N)c1` (centres undefined), the growth is 104% in the experiment on SR leukemia; 102% with RPMI-8226 leukemia; 103% with OVCAR-8 ovarian; 104% in the experiment with OVCAR-5 ovarian; 109% in the experiment with OVCAR-4 ovarian; 93.8% in the experiment on SK-OV-3 ovarian. Further, the growth with IGROV1 ovarian was 115%; with OVCAR-3 ovarian, 111%; in the experiment with HS 578T breast, 106%.
Consider `CCOC(=O)/C(O)=C(\C=N\C(=S)Nc1ccc(Cl)c(Cl)c1)C(=O)OCC`, for which the growth is 85.7% in the experiment with SR leukemia; 80.1% with RPMI-8226 leukemia; 92.5% in the experiment with OVCAR-8 ovarian; 91.8% in the experiment with OVCAR-5 ovarian; 60.2% with OVCAR-4 ovarian; 81.6% in the experiment on SK-OV-3 ovarian. In addition, the growth was 101% in the experiment on IGROV1 ovarian, 100% with OVCAR-3 ovarian, 95.6% in the experiment on HS 578T breast and 90.8% in the experiment with NCI/ADR-RES ovarian.
As for `CSc1nsc(N)n1`, the growth in the experiment with SR leukemia was 98.4%; in the experiment with RPMI-8226 leukemia, 114%; in the experiment with OVCAR-8 ovarian it was 105%; in the experiment with OVCAR-5 ovarian, 107%; with OVCAR-4 ovarian, 104%; with SK-OV-3 ovarian it was 105%. Also, the growth is 97.6% with IGROV1 ovarian, 110% with OVCAR-3 ovarian and 90.7% in the experiment with HS 578T breast.
Take `CC(=O)O[C@H]1CC[C@]2(C)C3=C(C(=O)C[C@H]2C1(C)C)[C@]1(C)CC[C@H]([C@H](C)CCC(=O)O)[C@@]1(C)CC3=O`: the growth is 82.6% with SR leukemia; 101% in the experiment on RPMI-8226 leukemia; 109% in the experiment on OVCAR-8 ovarian; 100% in the experiment on OVCAR-5 ovarian; 94.7% in the experiment on OVCAR-4 ovarian; 99.3% in the experiment with SK-OV-3 ovarian. In addition, the growth in the experiment with IGROV1 ovarian was 103%; with OVCAR-3 ovarian, 102%; with HS 578T breast, 119%; with NCI/ADR-RES ovarian it was 100%.
As to `C=C(OC(C)=O)c1ccccc1`, the growth with SR leukemia is 80.7%; in the experiment on RPMI-8226 leukemia, 70.3%; with OVCAR-8 ovarian, 101%; in the experiment with OVCAR-5 ovarian, 106%; in the experiment with OVCAR-4 ovarian it was 115%; in the experiment with SK-OV-3 ovarian, 96%. Besides, the growth in the experiment on IGROV1 ovarian is 113%; in the experiment with OVCAR-3 ovarian it was 112%; in the experiment on HS 578T breast, 90.7%.
On to `CCC1CCC(C)NC1` (centres undefined), for which the growth in the experiment with SR leukemia is 109%; with RPMI-8226 leukemia it was 98.6%; in the experiment on OVCAR-8 ovarian, 102%; in the experiment on OVCAR-5 ovarian, 107%; with OVCAR-4 ovarian, 107%; in the experiment on SK-OV-3 ovarian it was 111%. For the same molecule, the growth in the experiment on IGROV1 ovarian was 110%; in the experiment with OVCAR-3 ovarian, 104%; in the experiment on HS 578T breast it was 95.7%.
On to `Cc1ccc(NC(=O)c2ccccc2Cl)cc1`, for which the growth in the experiment on SR leukemia was 92.3%; in the experiment on RPMI-8226 leukemia, 94.8%; in the experiment on OVCAR-8 ovarian, 115%; with OVCAR-5 ovarian it was 99.1%; in the experiment on OVCAR-4 ovarian, 107%; in the experiment on SK-OV-3 ovarian it was 124%. In addition, the growth was 93.8% in the experiment with IGROV1 ovarian, 122% in the experiment on OVCAR-3 ovarian, 103% in the experiment on HS 578T breast and 111% with NCI/ADR-RES ovarian.
For the molecule `O=[n+]1ccn([O-])c2ccccc21`, the growth in the experiment on SR leukemia is 78.3%; with RPMI-8226 leukemia, 78.9%; in the experiment on OVCAR-8 ovarian, 121%; in the experiment with OVCAR-5 ovarian, 93.1%; with OVCAR-4 ovarian, 106%; in the experiment with SK-OV-3 ovarian, 109%. For the same molecule, the growth in the experiment with IGROV1 ovarian is 106%; in the experiment with OVCAR-3 ovarian, 101%; in the experiment on HS 578T breast, 89.4%.
Take `CC(=O)OC/C(C)=C\CC(C)COC(C)=O` (centres undefined): the growth with SR leukemia is 83%; with RPMI-8226 leukemia, 94.2%; in the experiment on OVCAR-8 ovarian it was 99.8%; in the experiment on OVCAR-5 ovarian it was 111%; with OVCAR-4 ovarian, 105%; in the experiment on SK-OV-3 ovarian, 101%. The growth is 106% in the experiment with IGROV1 ovarian, 112% with OVCAR-3 ovarian, 100% in the experiment with HS 578T breast and 104% in the experiment with NCI/ADR-RES ovarian.
Consider `CC1=CC(=Nc2ccc(N(C)C)cc2)C=C(C)C1=O`, for which the growth was 88.1% in the experiment on SR leukemia; 39.7% with RPMI-8226 leukemia; 88.9% in the experiment on OVCAR-8 ovarian; 108% in the experiment on OVCAR-5 ovarian; 45.2% in the experiment with OVCAR-4 ovarian; 97.1% in the experiment on SK-OV-3 ovarian. The values for the growth in the experiment with IGROV1 ovarian, with OVCAR-3 ovarian and with HS 578T breast were 96.1%, 60% and 90.8%, respectively.

These data come from PubChem BioAssay (NCI).
